Screens from PubChem.
In the library only some 2.9% were active in any assay of this set; here they are far more common.
Pol kappa inh-1: blocks human DNA polymerase kappa activity; 0.53% of 400,000 active; purified Pol kappa, fluorescent DNA synthesis assay, 10 min; Potency, µM (highest dose often 107 µM), inactives show at the highest dose activity, negative = inhibition, most hits filed as inhibitors; AID 588579; Q9UBT6; further: potency means the concentration at half of the fitted maximal effect; on the % scale 0 is the no-effect control and ±100 the full control effect
Target sequence (Q9UBT6 whole entry, looked up): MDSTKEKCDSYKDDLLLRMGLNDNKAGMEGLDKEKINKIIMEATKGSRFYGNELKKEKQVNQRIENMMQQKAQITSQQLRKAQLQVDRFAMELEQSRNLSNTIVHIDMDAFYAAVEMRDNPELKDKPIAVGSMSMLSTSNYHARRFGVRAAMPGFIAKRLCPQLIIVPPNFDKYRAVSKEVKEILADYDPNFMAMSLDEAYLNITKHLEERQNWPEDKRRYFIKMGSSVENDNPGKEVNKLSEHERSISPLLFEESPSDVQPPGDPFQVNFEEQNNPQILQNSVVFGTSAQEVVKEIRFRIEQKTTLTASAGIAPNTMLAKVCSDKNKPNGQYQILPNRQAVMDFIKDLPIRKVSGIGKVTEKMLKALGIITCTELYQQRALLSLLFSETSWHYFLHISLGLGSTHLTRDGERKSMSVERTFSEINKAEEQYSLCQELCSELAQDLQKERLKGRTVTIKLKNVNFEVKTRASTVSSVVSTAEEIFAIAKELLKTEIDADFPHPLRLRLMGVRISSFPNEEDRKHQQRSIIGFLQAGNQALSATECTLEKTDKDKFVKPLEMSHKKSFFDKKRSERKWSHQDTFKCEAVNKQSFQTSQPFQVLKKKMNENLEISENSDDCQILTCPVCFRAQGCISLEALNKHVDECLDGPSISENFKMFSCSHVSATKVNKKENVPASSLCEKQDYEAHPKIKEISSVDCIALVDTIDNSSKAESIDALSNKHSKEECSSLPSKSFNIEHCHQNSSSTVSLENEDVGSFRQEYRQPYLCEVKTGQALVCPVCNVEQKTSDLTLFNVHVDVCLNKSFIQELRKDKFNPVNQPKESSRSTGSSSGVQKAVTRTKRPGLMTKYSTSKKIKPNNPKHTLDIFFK
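Pol kappa 10 nM + cpd, 15 min RT; start w/ substrate 50 nM final; fluorescence kinetic read, 0 and 10 min. Neg ctrl: buffer, no enzyme.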
12-LOX inh: inhibitors of human 12S-lipoxygenase ALOX12 | purified 12hLO, xylenol orange hydroperoxide absorbance | Potency, µM (top dose mostly 108 µM), for the others: at the highest dose activity change, negative = inhibition, actives largely listed as inhibitors | 1.1% of 580,000 active; further: potency means the concentration at half of the fitted maximal effect; on the % scale 0 is the no-effect control and ±100 the full control effect
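Purified human 12hLO at 150 nM in 25 mM Hepes, 0.01% Triton X-100, pH 7.0, preincubated 15 min at room temperature with compound. Reaction started with 40 uM arachidonic acid, 30 min at room temperature. Hydroperoxide measured by Fe-xylenol orange, 573/405 nm absorbance ratio.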
POLI inh: inhibitors of human DNA polymerase iota; Q9UNA4; Pol iota fluorescent replication assay, 10 min; Potency, µM (doses to about 115 µM), without a hit: at the highest dose activity, negative = inhibition, most hits filed as inhibitors; 1% of 390,000 active; AID 588590; further: potency means the concentration at half of the fitted maximal effect
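Fluorescent replication assay read twice, at 0 min and 10 min after adding 50 nM (final) substrate. Enzyme (10 nM) and compounds were first incubated 15 min at room temperature; enzyme-free buffer wells were negative controls.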
PI5P4Ka inh: blocks human PI5P4K alpha kinase activity | P48426 | PI5P4Kalpha enzyme, ADP-Glo luminescence, 60 min; stronger effect = lower value | max response, % | 1.2% of 330,000 active | AID 652105; active means max response of -50% or lower; inconclusive means between -30% and -50%; inactive means -30% or higher; further: value at the top dose of about 77 µM; on the % scale 0 is the no-effect control and ±100 the full control effect
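qHTS, 1536-well: enzyme/substrate mix, compound by pin tool, 5 microM ATP final; RT 60 min; ADP-Glo reagents 1 (45 min) then 2 (30 min); luminescence.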
Pol eta inh-1: blocks human DNA polymerase eta activity; Q9Y253; recombinant Pol eta, fluorescent DNA replication assay; Potency, µM (doses to about 114 µM), inactives show at the highest dose activity change, negative = inhibition, most hits filed as inhibitors; 1.2% of 390,000 active; further: potency means the concentration at half of the fitted maximal effect; on the % scale 0 is the no-effect control and ±100 the full control effect
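Pol eta (10 nM) was preincubated with compounds for 15 min at room temperature, after which fluorescent replication substrate (50 nM final) was added to start the reaction. Fluorescence was read kinetically at 0 and 10 min.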
Pol beta inh: DNA polymerase beta (human) inhibition | P06746 | Pol beta primer extension/strand displacement, fluorescence kinetic | Potency, µM (titrated, usually from 114 µM), inactives show top-dose activity change, negative = inhibition, hits mostly inhibitors | 1.3% of 340,000 active | AID 485314; further: potency means the concentration at half of the fitted maximal effect; on the % scale 0 is the no-effect control and ±100 the full control effect
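Human Pol beta at 10 nM; strand-displacement substrate 50 nM final. Compound exposure 15 min at room temperature before start, reaction 10 min at room temperature.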
BAZ2B confirm: inhibits human BAZ2B bromodomain, hit validation; 100% of 25 active; Potency, µM, most hits filed as inhibitors; AlphaScreen BAZ2B / biotin-H3K14Ac peptide displacement; shares compounds with Pol kappa inh-1; calls by dose curve
BAZ2B bead ctr: counter-screen for BAZ2B inhibitors: AlphaScreen signal interference; shares compounds with Pol kappa inh-1; AlphaScreen biotin-His6 peptide bead counterscreen, signal decrease; Potency, µM (titrated, usually from 57.1 µM), for the others: top-dose activity change, negative = inhibition, hits mostly inhibitors; 25 tested, under 10 active; AID 588859;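 active means clear concentration-dependent signal drop in the bead assay lacking the target, so a primary-screen artifact; inconclusive means weak, partial or single-dose response; inactive means no response, so a real primary hit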
TbPGK inh: blocks T. brucei phosphoglycerate kinase; 79% of 500 active; shares compounds with Pol kappa inh-1; TbPGK coupled GAPDH assay, Kinase-Glo luminescence; AID 686980; Potency, µM (series often up to 57.5 µM), for the others: top-dose activity change, negative = inhibition, hits mostly inhibitors; further: potency means the concentration at half of the fitted maximal effect; on the % scale 0 is the no-effect control and ±100 the full control effect; nearly all actives have a fitted effect of over 65% in size
Pol iota confirm: Confirm cherry-picked inhibitors of human polymerase iota | 77% of 1,500 active | Pol iota primer extension, TAMRA/BHQ fluorescence | AID 720496 | shares compounds with Pol kappa inh-1 | Potency, µM, hits mostly inhibitors; further: potency means the concentration at half of the fitted maximal effect
Pol kappa inh-2: Pol kappa (human) inhibition, cherry-pick confirmation. purified Pol-kappa, fluorescent strand-displacement substrate. shares compounds with Pol eta inh-1. Potency, µM, usual class: inhibitors. AID 720501. 76% of 920 active; further: potency means the concentration at half of the fitted maximal effect
Pol eta inh-2: Pol eta (human) inhibition, cherry-pick confirmation | shares compounds with Pol eta inh-1 | Pol eta primer extension, TAMRA/BHQ fluorescence, 10 min | Potency, µM, usual class: inhibitors | 64% of 2,600 active; further: potency means the concentration at half of the fitted maximal effect
An asterisk follows results filed as active; [ ] = dose if it differs, or a comment. Unless noted, the call rests on the fitted dose curve; in most records, active means well fitted curve in the direction sought with a large enough effect; inconclusive means small, poorly fitted or top-dose-only effect, or another doubt; inactive means no such curve, though single readings can be large; an effect the other way counts as inactive or inconclusive.

Screening Cc1cc(/C=C2\C(=O)NC(=O)N(Cc3ccco3)C2=O)c(C)n1-c1ccc(C(=O)O)cc1 returned Pol kappa inh-1 inconclusive, 12-LOX inh inconclusive, POLI inh 18µM*, PI5P4Ka inh inconclusive, Pol eta inh-1 18µM*, Pol beta inh inconclusive, Pol iota confirm 19* and Pol eta inh-2 27*.
C[n+]1c2cc(N)ccc2cc2ccc(N)cc21 was read as Pol kappa inh-1 22µM*, 12-LOX inh inconclusive, POLI inh 7.9µM*, PI5P4Ka inh inconclusive, Pol eta inh-1 45µM*, Pol iota confirm 9.5*, Pol kappa inh-2 7.5* and Pol eta inh-2 30*.
For O=C1NCc2ccccc2CC12CCCN(Cc1ccccn1)C2 (stereo not drawn) the results were 12-LOX inh 81%.
Screening CCOC(=O)[C@]12Cc3cc(OC)ccc3[C@H]1N(C)C(=O)c1cc(OC)ccc12 returned 12-LOX inh inconclusive and PI5P4Ka inh 0.
`Cc1cc(/C=C2\C(=O)NC(=O)N(c3ccc(Cl)cc3)C2=O)c(C)n1-c1sc2c(c1C#N)CCCC2` gave Pol kappa inh-1 79µM*, 12-LOX inh 11µM*, POLI inh 10µM*, PI5P4Ka inh -57*, Pol eta inh-1 20µM*, Pol beta inh inconclusive, Pol iota confirm 75*, Pol kappa inh-2 75* and Pol eta inh-2 30*.
Screening NC(=O)c1cn(C2CCCCC2)c2ccccc2c1=O returned Pol kappa inh-1 4%, 12-LOX inh -6%, POLI inh 18%, PI5P4Ka inh 1, Pol eta inh-1 -3% and Pol beta inh 0%.
Screening CC(C)(C)n1cccc1/C=C1\C(=O)NC(=O)N(c2ccccc2)C1=O returned Pol kappa inh-1 -2%, 12-LOX inh inconclusive, POLI inh inconclusive, PI5P4Ka inh 1, Pol eta inh-1 -15% and Pol beta inh -10%.
For O=C(CSc1nc(-c2ccc(F)cc2)nc2c1Cc1ccccc1O2)Nc1cccc(C(=O)O)c1 the results were Pol kappa inh-1 8.9µM*, 12-LOX inh -17%, POLI inh 5.6µM*, PI5P4Ka inh inconclusive, Pol eta inh-1 10µM*, Pol beta inh 2.8µM*, BAZ2B confirm 28*, BAZ2B bead ctr -25%, TbPGK inh 1.6µM*, Pol iota confirm 3.4* and Pol eta inh-2 76*.
For COC1C(O)C(C)OC(OC2C(Oc3cccc4c(O)c5c(=O)oc6ccc(C)c7c(=O)oc(c34)c5c67)OC(C)C(O)C2O)C1O (stereo not drawn) the results were Pol kappa inh-1 inconclusive, 12-LOX inh inconclusive, POLI inh inconclusive, PI5P4Ka inh 10, Pol eta inh-1 10µM*, Pol iota confirm 21*, Pol kappa inh-2 4.2* and Pol eta inh-2 43*.
For COc1ccc(CC(=O)N2[C@H]3CC[C@@H]2c2cnc(-c4ccc(F)cc4)nc2C3)cc1OC the results were 12-LOX inh 29%.
Screening O=c1[nH]c(=O)n(Cc2ccco2)c(O)c1/C=N/N1CCCCCC1 returned Pol kappa inh-1 -17%, 12-LOX inh -10%, POLI inh 142%, PI5P4Ka inh 1, Pol eta inh-1 -3% and Pol beta inh 3%.
`O=C1NC2(CCCN(Cc3ccccn3)C2)COc2ccccc21` (stereo not drawn) gave 12-LOX inh 5%[176 µM].
C=C1C(=O)O[C@@H]2C[C@@H](C)[C@@H]3C=CC(=O)[C@@]3(C)[C@@H](OC(=O)CC(=O)O[C@H]3[C@@H]4C(=C)C(=O)O[C@@H]4C[C@@H](C)[C@@H]4C=CC(=O)[C@]43C)[C@H]12 was read as Pol kappa inh-1 35µM*, 12-LOX inh inconclusive, POLI inh 4.5µM*, PI5P4Ka inh -66*, Pol eta inh-1 7.9µM*, Pol beta inh 20µM*, Pol iota confirm 19* and Pol eta inh-2 17*.
O=C1NCCCCCCN[C@H]2CCCC[C@@H]12 was read as 12-LOX inh 26%.
Screening O=C1NC(=S)N(C2CC2)C(=O)/C1=C/c1ccc2c(c1)CCN2CCCCl returned Pol kappa inh-1 40µM*, 12-LOX inh inconclusive, POLI inh 22µM*, PI5P4Ka inh -74*, Pol eta inh-1 7.9µM*, Pol beta inh 20µM*, Pol iota confirm 15* and Pol eta inh-2 19*.
Screening CN1C(=O)CO[C@H]2CN(C3CCC3)C[C@H]21 returned 12-LOX inh 8%[176 µM].
Screening Cc1ccc(N2C(=O)NC(=O)/C(=C\c3cc(C)n(-c4cc(C(=O)O)cc(C(=O)O)c4)c3C)C2=O)cc1 returned Pol kappa inh-1 inconclusive, 12-LOX inh 0%, POLI inh 8.9µM*, PI5P4Ka inh -52*, Pol eta inh-1 7.9µM*, Pol beta inh -28%, TbPGK inh inconclusive, Pol kappa inh-2 17* and Pol eta inh-2 38*.
`CCN(CC)c1ccc(N=Cc2c(O)n(Cc3ccco3)c(=O)[nH]c2=O)cc1` gave Pol kappa inh-1 -10%, 12-LOX inh inconclusive, POLI inh 52%, PI5P4Ka inh 1, Pol eta inh-1 -18% and Pol beta inh 29%.
